Measurements from PubChem BioAssay.
Activity calls are given as the source filed them.

Legend:
[1] = A549 cell viability effects, profiling panel, calcein-AM fluorescence, 48 h, basal (AID 1162); details: higher = more signal
[2] = adipocyte viability effects, profiling panel, cell-based, 3T3-L1 adipocytes, calcein-AM fluorescence, 48 h, basal (AID 1163); details: 3T3-L1 adipocytes viability, higher = more signal
[3] = HepG2 cell viability effects, profiling panel, calcein-AM fluorescence, 48 h, basal (AID 1164); details: higher = more signal
[4] = MM1S cell viability effects, profiling panel, calcein-AM fluorescence, 48 h, basal (AID 1165); details: higher = more signal;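 further: viability of MM1S multiple myeloma cells under basal unstimulated conditions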
[5] = basal RPMI8226 viability, no added stimulus, profiling panel, cell-based, calcein-AM fluorescence, 48 h, PK04 Diversity Set (AID 1166); details: RPMI8226 myeloma viability, higher = more signal;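 further: cells grown under basal conditions without added stimulus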
[6] = basal HepG2 mitochondrial membrane potential changes, profiling panel, cell-based, JC-1 fluorescence, 24 h, 100 nL compound (AID 1167); details: higher = more signal
[7] = basal 3T3-L1 adipocyte mitochondrial potential changes, profiling panel, cell-based, JC-1 fluorescence, 3T3-L1 adipocytes, 24 h, 100 nL compound (AID 1168); details: JC-1 mitochondrial fluorescence, higher = more signal, called active from +8 up or from −8 down
[8] = basal RPMI8226 mitochondrial membrane potential changes, profiling panel, cell-based, JC-1 fluorescence, 24 h, 100 nL compound (AID 1169); details: RPMI8226 myeloma, JC-1 mitochondrial potential fluorescence, higher = more signal
[9] = basal MM1S mitochondrial membrane potential changes, profiling panel, cell-based, JC-1 fluorescence, 24 h, 100 nL compound (AID 1170); details: higher = more signal
[10] = A549 lung cancer cell viability effects, profiling panel, resazurin fluorescence, 24 h, PK04 Diversity Set (AID 1171); details: higher = more signal, called active from +8 up or from −8 down
Further: test concentration not given here.

Row | Compound | z-score [1] | z-score [2] | z-score [3] | z-score [4] | z-score [5] | z-score [6] | z-score [7] | z-score [8] | z-score [9] | z-score [10]
1 | CCN1C(=O)[C@H]2[C@H]3[C@H](O)[C@H](O)CC(=NOCc4ccccc4)[C@@H]3CC[C@H]2C1=O | 0.391 | 0.817 | 1.43 | 0.565 | -0.714 | 0.402 | 0.752 (inactive) | -0.0637 | -0.758 | -0.725 (inactive)
2 | C=C(/C(=C/C[C@H](OC(=O)c1ccncc1)c1ccc(OCCO)cc1)c1cnc2ccccc2c1)C(C)C | 1.31 | -0.122 | 0.0253 | -2.75 | -0.294 | 0.92 | -0.69 (inactive) | -0.815 | -0.0967 | 0.58 (inactive)
3 | CC(C)=C1C(=O)C(c2ccccc2)=C2CN3C(=O)N(CCc4ccccc4)C(=O)[C@]3(Cc3ccc(F)cc3)[C@H]21 | -0.751 | -0.0154 | -0.435 | -0.871 | -0.975 | 1.07 | -1.68 (inactive) | -0.0557 | -0.339 | 0.0406 (inactive)
4 | CCCNC(=O)OC[C@H]1O[C@H](CCON=C[C@@H](OC)[C@H](C)C=CCC(=O)OC)C=C[C@@H]1Oc1ccc(OC)cc1 | 0.0666 | 0.764 | 0.97 | -0.902 | 0.122 | -0.12 | -0.277 (inactive) | 0.0719 | -0.118 | 1.2 (inactive)
5 | O=C1NC(=O)C2C1C=CC(C(O)Cc1ccccc1)N2Nc1ccccn1 (stereo not given) | 0.379 | -0.949 | 1.16 | -0.171 | -0.87 | 0.0266 | 0.272 (inactive) | 0.477 | -0.684 | -1.22 (inactive)
6 | CCOc1ccc(N2C(=O)/C(=C/C=C/c3ccccc3OC)S(=O)(=O)C2c2cccc([N+](=O)[O-])c2)cc1 (stereo not given) | 1.18 | 1.39 | 0.136 | -2.72 | -0.879 | -0.855 | -0.125 (inactive) | -0.732 | -0.0787 | 0.0969 (inactive)
7 | CCCCC(=C=CC[C@H](O)c1ccccc1OCCO)C[C@H](O)COCc1ccccc1 | 0.395 | 0.0907 | 0.514 | -2.92 | -1.29 | -0.0498 | -0.643 (inactive) | -0.621 | -0.611 | 0.189 (inactive)
8 | COc1ccc(O[C@H]2C=C[C@@H](c3ccccc3)O[C@@H]2COC(=O)CCC(C)=NOC(C)CN2CCCCc3nc(C)c(C)cc32)cc1 (stereo not given in full) | -0.294 | -0.471 | 0.197 | -1.35 | -0.666 | 0.775 | -0.313 (inactive) | -0.508 | -0.903 | 1.61 (inactive)
9 | COC(=O)[C@@]1(Cc2ccc(F)cc2)[C@@H]2C(=CC(=O)[C@H]2CC(=O)C(=O)N(C)C)CN1C(=O)c1ccccc1 | -1.29 | -1.34 | 0.201 | -1.24 | -2.67 | 2.62 | 0.441 (inactive) | -0.817 | -2.01 | -1.73 (inactive)
10 | COC(=O)[C@@]1(Cc2ccc(OC)cc2)[C@H]2c3cc(C(=O)N4CCCC4)n(Cc4cc(F)c(F)c(F)c4)c3C[C@H]2CN1C(=O)c1ccccc1 | -1.19 | -0.0755 | -0.521 | -1 | -3.11 | 1.31 | -1.6 (inactive) | -0.87 | -1.2 | -1.08 (inactive)
11 | COCCCNC(=O)[C@]1(Cc2ccccc2)N=C(c2ccc(OCCCO)cc2)O[C@@H]1c1ccccc1 | -0.2 | 0.346 | 0.0484 | -2.27 | -0.701 | -0.175 | 0.492 (inactive) | -0.286 | -0.498 | 2.67 (inactive)
12 | COc1cccc([C@H]2Oc3ccc(OC)cc3C(=NO[C@H](C)c3cn([C@@H]4COC[C@H]4O)nn3)[C@@H]2O)c1 | -1.3 | 0.67 | -0.428 | -0.717 | -0.786 | -0.832 | 0.839 (inactive) | 0.161 | -0.761 | -0.481 (inactive)
13 | COC(=O)[C@H](C)NC(=O)CCC1CC(OC(=O)NCc2ccc3c(c2)OCO3)CC2(CCCC(COC(=O)NCCOc3ccccc3)O2)O1 (stereo not given in full) | 1.99 | 0.714 | 0.748 | 0.0937 | 0.487 | 0.916 | 1.67 (inactive) | -0.647 | -1.09 | 0.294 (inactive)
14 | O=C1[C@H]2[C@H]3[C@H](O)[C@H](O)CC(=NOCc4ccccc4)[C@H]3CC[C@H]2C(=O)N1c1ccc(F)cc1F | 0.213 | 0.118 | -0.196 | 0.772 | 0.471 | 0.577 | 0.918 (inactive) | 0.305 | -0.801 | -0.0399 (inactive)
15 | CCc1cc2c(nc1CC)CCN(CCC(C)=NOC[C@@H](O)[C@H]1O[C@@H]3OC(C)(C)O[C@@H]3[C@H]1O)C2 | 0.719 | 0.879 | 1.09 | -1.1 | -0.531 | 0.244 | -1.1 (inactive) | 0.527 | -0.162 | -0.0919 (inactive)
